According to PubChem BioAssay (NCI):
The panel holds about 79,000 compounds, 15% with a hit somewhere; the sample as a whole holds those more often. Values without a mark were called inactive. Cut-off read from the data, not from the text of the source: active = growth inhibition above about 70%; inactive = the rest.

Experiment: NCI Yeast Anticancer Drug Screen. Data for the rad14 strain (AID 159);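 note: 0% = growth of vehicle-treated control cultures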
Details: S. cerevisiae rad14 strain growth inhibition; at 3.7 µM; stronger effect = higher value
Outline: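 Growth inhibition vs vehicle controls; genetically altered yeast strain (DNA damage repair defect) treated with test compounds.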

Compound | growth inhibition [%]
O=CC=C(c1ccccc1)c1ccccc1 | -2
FC(F)(F)c1nc2nc(Cl)c(Cl)nc2n1CCCN1CCOCC1 | 11
BrCC[P+](c1ccccc1)(c1ccccc1)c1ccccc1 | -52
N#CSc1ccc(S(N)(=O)=O)cc1 | -43
O=[N+]([O-])c1ccc2nc3ccccc3cc2c1 | 9
O=C(NC(Nc1ccc(F)c(Cl)c1)(C(F)(F)F)C(F)(F)F)C(C(F)(F)F)C(F)(F)F | 19
O=C(/C=C\c1ccc(Cl)cc1Cl)c1cccs1 | 1
O=C(NCCCCNCCCNC(=O)c1cc(-c2ccccc2)nc2ccccc12)c1cc(-c2ccccc2)nc2ccccc12 | -2
NC(=NCc1ccccc1)N/N=C\c1ccnc2ccccc12 | 3
CCCCN(CCCC)CCSc1ccc(Cl)cc1 | -5
COc1cc(C2C3=C(COC3=O)Oc3cc4c(cc32)OCO4)ccc1O (stereo not drawn) | -1
C#CCCCc1ccccc1 | -39
CCc1ccc(NS(=O)(=O)c2ccccc2)c([N+](=O)[O-])c1 | 5
COc1ccc(C2c3cc4c(cc3OC(C)(O)C2C)OCO4)c(OC)c1 (stereo not drawn) | -4
COC(=O)c1ccc(CCC2=CC(=O)C(Br)=CC2=O)cc1 | 1
NNC(=O)CCc1ccc2ccc3ccccc3c2c1 | -2
Cn1c2ccccc2c(=O)c2cc(NC(=O)CCCCC(=O)Nc3ccc4c(c3)c(=O)c3ccccc3n4C)ccc21 | 3
CC(CC(C)(C)[N+](C)(C)C)[N+](C)(C)C (stereo not drawn) | 3
